Results from PubChem BioAssay (EPA / NIEHS).
Records with an inconclusive call do not appear. The source made the active and inactive calls. How the source made its calls: active means hit-call score of the fitted dose curve at least 0.9, where 1 is the maximum; inconclusive means response in the unintended direction; inactive means score below 0.9.

molecular target: Nuclear receptor subfamily 1 group I member 3 (Homo sapiens) (UniProt Q14994); assay: ATG_CAR_TRANS: Attagene TRANS-FACTORIAL HepG2 Assay for human Constitutive Androstane Receptor (CAR) (AID 2282969); conditions: HepG2 Attagene TRANS-FACTORIAL CAR reporter;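 further: activators raise reporter mRNA above DMSO so AC50 marks induction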
Sequence (Q14994 whole entry, looked up, the tested form may be a part): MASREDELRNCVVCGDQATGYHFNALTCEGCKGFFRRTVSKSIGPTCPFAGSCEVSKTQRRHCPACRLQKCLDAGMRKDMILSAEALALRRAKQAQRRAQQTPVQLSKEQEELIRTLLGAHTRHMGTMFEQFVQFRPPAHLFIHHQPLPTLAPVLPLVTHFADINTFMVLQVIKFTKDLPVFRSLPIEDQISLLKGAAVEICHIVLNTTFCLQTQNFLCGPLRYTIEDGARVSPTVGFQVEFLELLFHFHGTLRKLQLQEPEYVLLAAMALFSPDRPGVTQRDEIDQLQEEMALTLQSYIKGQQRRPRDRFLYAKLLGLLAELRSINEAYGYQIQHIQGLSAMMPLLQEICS
How it was run: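 Signal is reporter mRNA induction relative to DMSO, measured 24 h after dosing by RT-PCR with fluorescent primer extension and capillary electrophoresis. Human HepG2 liver cells carried transiently transfected chimeric NR-Gal4/GAL4-UAS reporter constructs.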

SMILES	outcome
COC(=O)c1cccc(C)c1S(=O)(=O)NC(=O)Nc1nc(OCC(F)(F)F)nc(N(C)C)n1	inactive
CC1(C)C(C=C(Cl)Cl)C1C(=O)OCc1cccc(Oc2ccccc2)c1 (stereo unspecified)	inactive
CCC(C)OC(=O)N1CCCCC1CCO (stereo unspecified)	inactive
CCC(O)=C1C(=O)CC(C(=O)O)CC1=O (stereo unspecified)	inactive
CCOC(=O)c1ccc(O)cc1	inactive
O=C(O)C1(C(=O)Nc2ccc(Cl)cc2Cl)CC1	inactive
c1ccc(Nc2ccccc2)cc1	inactive
CC(C)(c1ccc(O)cc1)c1ccc(O)cc1	inactive
CCCCOC(=O)[C@@H](C)Oc1ccc(Oc2ccc(C(F)(F)F)cn2)cc1	inactive
COC(=O)c1ccccc1S(=O)(=O)NC(=O)Nc1nc(OC(F)F)cc(OC(F)F)n1	inactive
COC(=O)c1ccc(CNS(C)(=O)=O)cc1S(=O)(=O)NC(=O)Nc1nc(OC)cc(OC)n1	inactive
CC(C)CCCCCCc1ccc(O)cc1	inactive
CCOC(=O)NCCOc1ccc(Oc2ccccc2)cc1	inactive
O=C(O)c1ccccc1	inactive
CCCN(CCC)c1c([N+](=O)[O-])cc(C(F)(F)F)c(N)c1[N+](=O)[O-]	inactive
N#CSCSc1nc2ccccc2s1	inactive
CCN(Cc1c(F)cccc1Cl)c1c([N+](=O)[O-])cc(C(F)(F)F)cc1[N+](=O)[O-]	inactive
CCCN(CCC)C(=O)SCC	inactive
OB(O)O	inactive
O=C(c1ccc(O)cc1O)c1ccc(O)cc1O	inactive
CC(=O)S[C@@H]1CC2=CC(=O)CC[C@]2(C)[C@H]2CC[C@@]3(C)[C@@H](CC[C@@]34CCC(=O)O4)[C@H]12	inactive
CCCCC(CC)CN1C(=O)C2C3C=CC(C3)C2C1=O (stereo unspecified)	inactive
CCCCOC(=O)C(C)Oc1ccc(Oc2ccc(C(F)(F)F)cn2)cc1 (stereo unspecified)	inactive
CCCOC(=O)c1ccc(C(=O)OCCC)nc1	inactive
O=C(c1ccccc1)C1CCCCC1	inactive
COc1c(Cl)ccc(Cl)c1C(=O)O	inactive
CCSC(=O)N(CC(C)C)CC(C)C	inactive

molecular target: Estrogen receptor (Homo sapiens) (UniProt P03372); assay: ATG_ERa_TRANS: Attagene TRANS-FACTORIAL HepG2 Assay for human Estrogen Receptor alpha (ERa) (AID 2282970); conditions: HepG2 Attagene TRANS ERa GAL4 reporter, mRNA
Sequence (P03372 whole entry, looked up, the tested form may be a part): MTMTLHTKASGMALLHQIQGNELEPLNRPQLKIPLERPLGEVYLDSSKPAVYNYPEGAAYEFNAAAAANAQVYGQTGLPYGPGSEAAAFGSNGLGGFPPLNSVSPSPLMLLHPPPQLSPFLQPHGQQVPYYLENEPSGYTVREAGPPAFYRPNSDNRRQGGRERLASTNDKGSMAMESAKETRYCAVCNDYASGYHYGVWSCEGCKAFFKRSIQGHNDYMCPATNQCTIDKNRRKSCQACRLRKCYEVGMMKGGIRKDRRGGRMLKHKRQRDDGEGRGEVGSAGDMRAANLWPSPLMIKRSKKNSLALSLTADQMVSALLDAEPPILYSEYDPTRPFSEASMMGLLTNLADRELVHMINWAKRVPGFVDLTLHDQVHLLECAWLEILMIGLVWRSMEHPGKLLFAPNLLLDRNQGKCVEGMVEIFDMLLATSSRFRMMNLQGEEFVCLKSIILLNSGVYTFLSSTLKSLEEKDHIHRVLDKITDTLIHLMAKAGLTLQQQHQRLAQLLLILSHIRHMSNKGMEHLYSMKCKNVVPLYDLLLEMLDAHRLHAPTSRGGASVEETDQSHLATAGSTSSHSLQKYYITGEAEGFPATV
How it was run: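 Transfected HepG2 cells carrying GAL4-UAS-driven reporter units were dosed for 24 hours. Total RNA was reverse-transcribed, reporter sequences PCR-amplified, FAM-labelled, HpaI-digested and resolved by capillary electrophoresis. Increases over DMSO control defined activity.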

SMILES	outcome	AC50
C[C@]12CC[C@@H]3c4ccc(O)cc4C[C@@H](CCCCCCCCCS(=O)CCCC(F)(F)C(F)(F)F)[C@H]3[C@@H]1CC[C@@H]2O (stereo partly specified)	inactive	–
COC(=O)c1cccc(C)c1S(=O)(=O)NC(=O)Nc1nc(OCC(F)(F)F)nc(N(C)C)n1	inactive	–
CC1(C)C(C=C(Cl)Cl)C1C(=O)OCc1cccc(Oc2ccccc2)c1 (stereo unspecified)	–	25.9 µM (active)
CCC(O)=C1C(=O)CC(C(=O)O)CC1=O (stereo unspecified)	inactive	–
O=C(O)C1(C(=O)Nc2ccc(Cl)cc2Cl)CC1	inactive	–
CCCCOC(=O)[C@@H](C)Oc1ccc(Oc2ccc(C(F)(F)F)cn2)cc1	inactive	–
COC(=O)c1ccccc1S(=O)(=O)NC(=O)Nc1nc(OC(F)F)cc(OC(F)F)n1	inactive	–
COC(=O)c1ccc(CNS(C)(=O)=O)cc1S(=O)(=O)NC(=O)Nc1nc(OC)cc(OC)n1	inactive	–
CC(C)CCCCCCc1ccc(O)cc1	–	735 nM (active) [middle of 4 runs]
CCOC(=O)NCCOc1ccc(Oc2ccccc2)cc1	–	13.8 µM (active)
O=C(O)c1ccccc1	inactive	–
CCCN(CCC)c1c([N+](=O)[O-])cc(C(F)(F)F)c(N)c1[N+](=O)[O-]	–	5.67 µM (active)
N#CSCSc1nc2ccccc2s1	inactive	–
CCN(Cc1c(F)cccc1Cl)c1c([N+](=O)[O-])cc(C(F)(F)F)cc1[N+](=O)[O-]	–	3.08 µM (active)
CCCN(CCC)C(=O)SCC	inactive	–
OB(O)O	inactive	–
O=C(c1ccc(O)cc1O)c1ccc(O)cc1O	–	827 nM (active) [middle of 4 runs]
CC(=O)S[C@@H]1CC2=CC(=O)CC[C@]2(C)[C@H]2CC[C@@]3(C)[C@@H](CC[C@@]34CCC(=O)O4)[C@H]12	inactive	–
CCCCC(CC)CN1C(=O)C2C3C=CC(C3)C2C1=O (stereo unspecified)	–	50 µM (active)
CCCCOC(=O)C(C)Oc1ccc(Oc2ccc(C(F)(F)F)cn2)cc1 (stereo unspecified)	inactive	–
CCCOC(=O)c1ccc(C(=O)OCCC)nc1	inactive	–
O=C(c1ccccc1)C1CCCCC1	–	25.3 µM (active) [middle of 4 runs]
COc1c(Cl)ccc(Cl)c1C(=O)O	inactive	–
CCSC(=O)N(CC(C)C)CC(C)C	inactive	–
